Reference: the supplement of paper PMC10515830
Counter-ions that a name gives are not always drawn.

What was measured:
Conditions in all cases: 10 µM; exposure time 6 h
[1] = test system: Danio rerio larvae (5 dpf); assay: difference in excitability vs DMSO (percentage points); higher = more excitable than DMSO
Method in brief: (§1)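 Library compounds were tested at 10 µM final in 100 µL egg water on wild-type 5 dpf zebrafish larvae in 96-well plates for 6 h, with 48 larvae per compound. After 3 h, plates at 28.5 ℃ were imaged every 6 s during a 3-h run of moving lines and 100 ms, 400Hz tones. Behaviours were quantified by Z-LaP Tracker and reported as the compound mean less the vehicle control mean, in percentage points.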

[2] = test system: Danio rerio larvae (5 dpf); assay: difference in startle response vs DMSO (percentage points); higher = stronger startle than DMSO
Method in brief: as §1

[3] = test system: Danio rerio larvae (5 dpf); assay: difference in activity during first hour vs DMSO (percentage points); higher = more activity than DMSO
Method in brief: as §1

[4] = test system: Danio rerio larvae (5 dpf); assay: difference in habituation to acoustic stimuli vs DMSO (percentage points); higher = more habituation than DMSO
Method in brief: as §1

[5] = test system: Danio rerio larvae (5 dpf); assay: difference in combined optomotor response to red, green and blue moving lines vs DMSO (percentage points); higher = stronger optomotor response than DMSO
Method in brief: as §1

SMILES	difference in excitability [1]	difference in startle response [2]	difference in activity during first hour [3]	difference in habituation to acoustic stimuli [4]	difference [5]
COCCOC(=O)C1=C(C)NC(C)=C(C(=O)OC(C)C)C1c1cccc([N+](=O)[O-])c1 (stereo not given) [Nimodipine]	7.48	-6.36	11.8	-10.8	-14.5
CC(C)(C(=O)O)c1ccc(C(O)CCCN2CCC(C(O)(c3ccccc3)c3ccccc3)CC2)cc1 (stereo not given) [Fexofenadine (hydrochloride)]	4.09	2.98	11.3	0.612	5.51
Clc1ccc(COC(Cn2ccnc2)c2ccc(Cl)cc2Cl)c(Cl)c1 (stereo not given) [Miconazole (nitrate)]	9.53	-10.9	-23.5	-11.4	-18.4
CC(C)(C)NC(=O)[C@@H]1C[C@@H]2CCCC[C@@H]2CN1C[C@@H](O)[C@H](Cc1ccccc1)NC(=O)[C@H](CC(N)=O)NC(=O)c1ccc2ccccc2n1 [Saquinavir (mesylate)]	9.2	-1.02	0.593	0.0845	-1.01
CC(O)C(O)[C@H]1CNc2nc(N)[nH]c(=O)c2N1 (stereo partly drawn) [(6R)-5,6,7,8-tetrahydro-L-Biopterin (hydrochloride)]	0.358	-1.51	-0.551	1.85	6.59
COc1ccc(S(=O)(=O)Nc2ccccc2CN(C)C/C=C/c2ccc(Cl)cc2)cc1 [KN-92 (hydrochloride)]	7.68	-0.787	-17.8	-4.48	-1.81
COc1cc(C)c(/C=C/C(C)=C/C=C/C(C)=C/C(=O)O)c(C)c1C [Acitretin]	6.34	-12.5	50.6	-15.4	-20.9
CC1(C)O[C@@H]2C[C@H]3[C@@H]4CCC5=CC(=O)CC[C@]5(C)[C@@]4(F)[C@@H](O)C[C@]3(C)[C@]2(C(=O)CCl)O1 [Halcinonide]	-1.92	2.79	7.26	9.28	6.48
C=CC[C@@H]1/C=C(\C)C[C@H](C)C[C@H](OC)[C@H]2O[C@@](O)(C(=O)C(=O)N3CCCC[C@H]3C(=O)O[C@H](/C(C)=C/[C@@H]3CC[C@@H](O)[C@H](OC)C3)[C@H](C)[C@@H](O)CC1=O)[C@H](C)C[C@@H]2OC	27	-6.28	5.28	-10.2	-13.7
Cc1ccc(Nc2nccc(N(C)c3ccc4c(C)n(C)nc4c3)n2)cc1S(N)(=O)=O [Pazopanib]	3.47	-4.32	-7.88	0.185	1.79
Nc1nc(F)nc2c1ncn2[C@@H]1O[C@H](COP(=O)(O)O)[C@@H](O)[C@@H]1O [Fludarabine Phosphate]	2.14	-0.759	3.53	-5.41	6.27
CC(C)CN(C[C@@H](O)[C@H](Cc1ccccc1)NC(=O)O[C@H]1CCOC1)S(=O)(=O)c1ccc(N)cc1 [Amprenavir]	-3.12	-6.45	6.71	0.569	7.88
CO/N=C1\CN(c2nc3c(cc2F)c(=O)c(C(=O)O)cn3C2CC2)CC1CN (stereo not given) [Gemifloxacin (mesylate)]	7.63	9.12	11	-1.77	2.04
C#C[C@]1(O)CC[C@H]2[C@@H]3CCC4=CCCC[C@@H]4[C@H]3C(=C)C[C@@]21CC [Desogestrel]	16.3	-10.3	30.8	-6.42	-15.3
Cc1cnc(NC(=O)C2=C(O)c3ccccc3S(=O)(=O)N2C)s1 [Meloxicam]	5.53	6.51	-3.33	3.11	4.63
O=C1CCc2ccc(OCCCCN3CCN(c4cccc(Cl)c4Cl)CC3)cc2N1 [Aripiprazole]	14.5	5.72	12.4	-8.81	-3.23
CCCCC[C@](C)(O)/C=C/[C@@H]1[C@@H](C/C=C\CCCC(=O)O)[C@@H](O)C[C@H]1O [15(S)-15-methyl Prostaglandin F2α]	1.12	0.545	22.8	1.43	5.47
Cc1cc(/C=C/C#N)cc(C)c1Nc1ccnc(Nc2ccc(C#N)cc2)n1 [Rilpivirine]	9.16	-10.5	-18.2	-9.2	-12.5
C[C@@H](Oc1cc(-c2cnn(C3CCNCC3)c2)cnc1N)c1c(Cl)ccc(F)c1Cl [(R)-Crizotinib]	11.1	-4.49	-3.18	0.409	-0.753
COc1ccc(CC(C)(C)NC[C@H](O)c2cc(O)cc3c2OCC(=O)N3)cc1 [Olodaterol]	10.9	-5.93	11.8	-9.87	3.03
COc1cc2nc(N3CCN(C(=O)C4COc5ccccc5O4)CC3)nc(N)c2cc1OC (stereo not given) [Doxazosin (mesylate)]	25	8.69	7.65	-8.22	-5.73
Clc1ccc(CCC(Cn2ccnc2)Sc2c(Cl)cccc2Cl)cc1 (stereo not given) [Butoconazole (nitrate)]	9.05	-10.1	-20.7	-10.8	-16.7
Nc1ccc(S(=O)(=O)c2ccc(N)cc2)cc1 [Dapsone]	4.16	3.11	2.88	2.23	1.86
CCCSc1nc(N[C@@H]2C[C@H]2c2ccc(F)c(F)c2)c2nnn([C@@H]3C[C@H](OCCO)[C@@H](O)[C@H]3O)c2n1 [Ticagrelor]	4.33	1.19	2.64	1.79	9.27

SMILES	difference in excitability [1]	difference in startle response [2]	difference in activity during first hour [3]	difference in habituation to acoustic stimuli [4]	difference [5]
CC(C)OC(=O)[C@H](C)N[P@](=O)(OC[C@H]1O[C@@H](n2ccc(=O)[nH]c2=O)[C@](C)(F)[C@@H]1O)Oc1ccccc1	-3.58	-4.12	10	1.16	6.56
CCN(CC)CCNC(=O)c1c(C)[nH]c(/C=C2\C(=O)Nc3ccc(F)cc32)c1C [Sunitinib (malate)]	17.6	-2.13	-4	0.523	-0.123
CN1C(CCl)Nc2cc(Cl)c(S(N)(=O)=O)cc2S1(=O)=O (stereo not given) [Methyclothiazide]	5.58	4.44	-0.184	2	-1.76
CCN1CCN(Cc2ccc(Nc3ncc(F)c(-c4cc(F)c5nc(C)n(C(C)C)c5c4)n3)nc2)CC1	21.9	1.59	-3.04	0.786	2.57
CN(C)c1cc(NC(=O)CNC(C)(C)C)c(O)c2c1C[C@H]1C[C@H]3[C@H](N(C)C)C(O)=C(C(N)=O)C(=O)[C@@]3(O)C(O)=C1C2=O [Tigecycline]	18.8	1.45	-22.5	-5.95	-3.12
CN(C)CCOC(=O)C(c1ccccc1)C1(O)CCCC1 (stereo not given) [Cyclopentolate (hydrochloride)]	-10.4	-4.29	-7.59	-2.76	-2.74
CC(C)Cn1cnc2c(N)nc3ccccc3c21 [Imiquimod]	-4.08	8.27	-15	-2.3	-3.49
CCOC(=O)[C@H](CCc1ccccc1)N[C@@H](C)C(=O)N1[C@H](C(=O)O)C[C@@H]2CCC[C@@H]21 [Ramipril]	-5.85	-2.41	5.42	-0.379	7.67
CC(=O)OCC(=O)[C@@]1(OC(C)=O)[C@@H](C)C[C@H]2[C@@H]3C[C@H](F)C4=CC(=O)C=C[C@]4(C)[C@@]3(F)[C@@H](O)C[C@@]21C [Diflorasone Diacetate]	10.5	-5.05	-4.84	-1.12	-4.79
NNCCc1ccccc1 [Phenelzine (sulfate)]	-5.16	2.45	-14.5	5.81	2.16
NC(N)=Nc1nc(CSCC/C(N)=N/S(N)(=O)=O)cs1 [Famotidine]	-2.4	-1.19	-7.05	6.6	-3.11
NC[C@H]1O[C@H](O[C@H]2[C@H](O)[C@@H](O[C@H]3O[C@H](CO)[C@@H](O)[C@H](N)[C@H]3O)[C@H](N)C[C@@H]2N)[C@H](N)C[C@@H]1O [Tobramycin]	25.5	-1.65	-2.18	4.43	-2.09
CC(C)Cc1ccc(C(C)C(=O)O)cc1 (racemic) [(±)-Ibuprofen]	15.5	-4.17	-2.46	3.85	6.34
N[C@@H]1CONC1=O [D-Cycloserine]	6.37	-2.86	4.38	-2.22	10.3
CN(C)CCC(c1ccc(Br)cc1)c1ccccn1 (stereo not given) [Brompheniramine (maleate)]	4.19	-2.92	-11.7	-3.69	7.28
CN1CC2c3ccccc3Oc3ccc(Cl)cc3C2C1 (racemic) [(±)-Asenapine]	15.8	-0.436	46.3	-12.3	-1.19
CN(C)CCc1c[nH]c2ccc(C[C@H]3COC(=O)N3)cc12 [Zolmitriptan]	-7.59	9.39	-0.487	4.76	10.3
O=C(O)CCCCCCCC(=O)O [Azelaic Acid]	1.68	4.07	-2.89	4.6	6.08
CC(C)C[C@H](NC(=O)[C@H](Cc1ccccc1)NC(=O)c1cnccn1)B(O)O [Bortezomib]	2.69	2.81	3.67	-1.33	-0.842
CCOC(=O)C1=C(COCCN)NC(C)=C(C(=O)OC)C1c1ccccc1Cl (stereo not given) [Amlodipine]	4.37	-5.58	1.69	0.668	7.23
COc1cc(C(=O)NCc2ccc(OCCN(C)C)cc2)cc(OC)c1OC [Trimethobenzamide (hydrochloride)]	-3.22	1.06	-0.789	2.91	-5.61
N=C(N)N/N=C/c1c(Cl)cccc1Cl [Guanabenz (hydrochloride)]	1.72	17.3	-12.1	5.15	8.58
CN(C)CCC=C1c2ccccc2CCc2ccccc21 [Amitriptyline (hydrochloride)]	2.65	5.98	-3.87	-14.7	-8.17
